# According to PubChem BioAssay AID504834 (National Center for Advancing Translational Sciences (NCATS), 2011):
# Out of some 320,000 compounds screened, about 22,000 (6.9%) were called active. Where a call stands in place of a potency, no number is given. Inconclusive results (about 27%) are left out. This excerpt belongs to a sample that is enriched for actives. Unmarked numbers belong to inactive results. Calls follow the shape of the dose curve; as a rule, active = well fitted inhibition curve with a large enough effect; inconclusive = small, poorly fitted or top-dose-only effect, or another doubt; inactive = no such curve, though single readings can be large or run the other way.
# Experiment: Primary qHTS for delayed death inhibitors of the malarial parasite plastid, 96 hour incubation
# Conditions: P. falciparum luciferase reporter growth; series mostly up to 28.7 µM
# Excerpt: The goal of this screen is to discover new antimalarial compounds that act by inhibiting the development of the apicoplast in the malarial parasite Plasmodium falciparum. The biochemical processes that make this organelle essential for erythrocytic stage parasites are not well understood. However, antibiotics such as azithromycin and tetracycline, which target the apicoplast translational machinery, have a potent antimalarial effect.
# We have developed a cell-based assay that measures parasite growth based on the expression of an integrated copy of a firefly luciferase reporter. To detect small molecules that cause this "delayed death" phenotype, erythrocytes infected with the luciferase-expressing parasites were incubated with compounds for either one or two generations, corresponding to 48 and 96 hours, respectively. Compounds that inhibit parasite growth in the second generation, but not the first, should be enriched in antimalarials that target the apicoplast. Growth inhibition is detected by a decrease in luciferase activity.
# Assay Provider: David Fidock and Eric Ekland, Columbia University
# Keywords: NIH Roadmap, MLPCN, MLI, MLSMR, qHTS, NCGC, qHTS, malaria, luciferase, viability
# Four microliters of infected erythrocytes (2% hematocrit, 0.05% parasitemia final concentration) in culture medium were dispensed and the plates incubated for 96 hours at 37 C in 5% CO2. Two microliters of luciferase detection reagent was added and luminescence was detected by a ViewLux (PerkinElmer) reader.
# Potency is read from the fitted curve at half-maximal effect.
Structure (SMILES),Potency,"activity change, negative = inhibition"
O=C(c1cc(COc2c(F)cccc2F)on1)N1CCSCC1,inactive,
Cc1cccc(NC(=O)C2CCN(S(=O)(=O)c3cccc4cccnc34)CC2)c1,5.86 µM (active),
Cc1ccc(S(=O)(=O)N2CC(=O)Nc3ccccc32)cc1C,13.1 µM (active),
COc1cc(/C=C/CO)cc(OC)c1O[C@@H]1O[C@H](CO)[C@@H](O)[C@H](O)[C@H]1O,inactive,
COc1ccc(C(=O)NC(C)Cn2nc(C)cc2C)cc1OC1CCN(C(C)=O)CC1 (centres undefined),inactive,
CCn1c(=O)c([N+](=O)[O-])c(NCc2ccc3c(c2)OCO3)c2ccccc21,inactive,
CCN(CC(=O)Nc1ccccc1C(=O)NC1CC1)Cc1cccs1,inactive,
COc1cccc(CC(=O)Nc2nc(-c3ccc(OC)c(OC)c3)cs2)c1,inactive,
COc1ccc(C)cc1NC(=O)C(OC(=O)c1cccc(S(=O)(=O)N(C)c2ccccc2)c1)c1ccccc1 (centres undefined),inactive,
Cc1cc(C)nc(-n2nc(C)cc2NC(=O)c2ccc(F)cc2F)n1,9.28 µM (active),
COc1ccc(C2=NS(=O)(=O)N(C)C(C(=O)N3CCCCC3)=C2)cc1,inactive,
O=C(NCCc1ccccc1)C1CC1,inactive,
O=C(CCSc1ccccc1)N1CCN(c2ccccc2F)CC1,inactive,
COc1ccc(CCNc2nc3ccc(C)cc3n3cnnc23)cc1OC,inactive,
CCOC(=O)c1oc2ccccc2c1NC(=O)c1cccs1,inactive,
Cc1cccc(C2=N/C(=C/c3cccs3)C(=O)O2)c1,inactive,
O=C(Nc1ccn(Cc2ccccc2)n1)c1cccc(F)c1,inactive,
CCC(=O)N(C)C(c1ccccc1Cl)c1nnnn1-c1c(C)cccc1C (centres undefined),9.28 µM (active),
CCOc1c(OC)cccc1C(=O)NCC1(c2ccccc2)CCCC1,inactive,
CCc1cc(-c2nnc(SCC(=O)NC3CC3)n2C)cs1,inactive,
Cc1ccc(C)c(OCc2cc(C(=O)N3CCN(c4cnccn4)CC3)no2)c1,inactive,
NC1=NC(=O)S/C1=C\c1ccc(O)cc1,inactive,
Cc1ccc(NS(=O)(=O)c2ccc3c(c2)NC(=O)CO3)cc1,inactive,

Structure (SMILES),Potency,"activity change, negative = inhibition"
Cn1c2c(c(=O)n(C)c1=O)C1c3ccccc3OCC1C(C)(C)O2 (centres undefined),1.65 µM (active),
CC1(C)CC(=O)C=C(Nc2ccccc2)C1,inactive,
O=S1(=O)CCN(Cc2ccccc2Cl)CC1,inactive,
Cc1ccc(Cn2c(SCC(=O)N/N=C/c3ccccc3OCC(=O)O)nc3ccccc32)cc1,inactive,
CN(Cc1cccc2ncccc12)C(=O)CC1C(=O)NCCN1Cc1ccc(F)cc1 (centres undefined),13.1 µM (active),
CN1c2ccc([N+](=O)[O-])cc2C(C)(C)C12C=Cc1cc(C(=O)O)ccc1O2 (centres undefined),inactive,
CCCCCCCC(=O)OC(CN1CCCCCC1)CN1CCCC1=O (centres undefined),inactive,
CSCCC(NC(=O)COc1ccccc1)C(=O)OCCOc1ccc(F)cc1 (centres undefined),inactive,
C=CCOc1ccc(/C=C/C(=O)OCC(=O)NC(C)c2ccc(F)cc2)cc1 (centres undefined),inactive,
CCC1(c2ccccc2)NC(=O)N(CC(=O)Nc2ccccc2C(=O)NC2CCCC2)C1=O (centres undefined),inactive,
O=[N+]([O-])c1cc(S(=O)(=O)CCCN2CCOCC2)ccc1F,10.4 µM (active),
Cc1ccc(C2Nc3cccc4cccc(c34)N2)cc1,inactive,
CCOc1ccc(CN2CCNC(=O)C2CC(=O)NCCCC2CCCC2)cc1 (centres undefined),13.1 µM (active),
Cc1cccc(C)c1OC(=O)CSc1nnc(-c2ccccc2)o1,inactive,
Cc1ccc(C)c(SCc2nc3sc(C(=O)O)c(C)c3c(=O)[nH]2)c1,inactive,
COc1cccc(N2CC(NS(=O)(=O)c3ccc(Cl)cc3)CC2=O)c1 (centres undefined),inactive,
COc1ccccc1C1/C(=C(/O)c2ccc(C)cc2)C(=O)C(=O)N1Cc1ccco1 (centres undefined),inactive,
COc1ccccc1C(=O)NC(CCSC)C(=O)N1CCN(C(C)=O)CC1 (centres undefined),inactive,
CCC1(C)Cc2c(sc3nc(SC)[nH]c(=O)c23)CO1 (centres undefined),9.28 µM (active),
Cc1ccc(NC(=O)CN(C)C(=O)Cn2nnc(-c3ccccc3)n2)cc1,inactive,
O=C(CSc1nnc(CNC(=O)c2ccc(F)cc2)o1)Nc1ccc2c(c1)OCO2,inactive,
O=S(=O)(c1ccc(F)cc1)N1CCN(C(=S)NCc2ccco2)CC1,0.657 µM (active),
COC(=O)C1CCN(C(=O)NC2CC(=O)N(c3ccc4c(c3)OCCO4)C2)CC1 (centres undefined),inactive,

Structure (SMILES),Potency,"activity change, negative = inhibition"
CC(OC(=O)Cc1ccc(F)cc1)C(=O)N1CCc2ccccc21 (centres undefined),inactive,
CCOc1ccc(NC(=O)CC(Cc2ccc(Cl)cc2)C(=O)O)cc1 (centres undefined),inactive,
COc1ccccc1CCCNC(=O)C1CCC(=O)N(CCN2CCOCC2)C1 (centres undefined),inactive,
O=S(=O)(c1cccc(Cn2nnc(-c3ccc(F)cc3)n2)c1)N1CCOCC1,inactive,
CC1CCN(C(=O)c2ccc3c(c2)NC(=O)CN3)CC1,inactive,
Cc1cccc(NC(=O)Nc2ccc3c(c2)OCO3)n1,inactive,
Cc1ccc(NC2CCCN(C(=O)CCc3cn[nH]c3)C2)cc1C (centres undefined),inactive,
CCOC(=O)N1CCN(C(=O)CSc2nc(=O)n3cccc(C)c3n2)CC1,inactive,
CN(C(=O)CSc1nnnn1-c1ccccc1)C1CCCCC1,,1.42% [at 5.75 µM]
CCOC(=O)C1(CCOc2ccccc2)CCN(Cc2cc(OC)cc(OC)c2)CC1,inactive,
COc1ccc(CCNc2nc(C)cc(C)n2)cc1OC,inactive,
Cc1cc(=O)oc2c(C)c(OCC(=O)N3CCN(Cc4ccc5c(c4)OCO5)CC3)ccc12,inactive,
COc1cccc(N(CC(=O)NC2CCCCCC2)S(=O)(=O)c2ccccc2)c1,13.1 µM (active),
COC(=O)c1cc(S(=O)(=O)N2CCC(C(N)=O)CC2)oc1C,inactive,
CC1CCN(S(=O)(=O)c2ccc(S(=O)(=O)NCc3ccco3)cc2)CC1,inactive,
O=C(NNC(=O)c1ccco1)Nc1ccccc1,inactive,
O=C1C(=O)N(CCCO)C(c2ccccc2)/C1=C(\O)c1ccc(Br)cc1 (centres undefined),inactive,
O=C(NC1CC1)C(Cc1ccccc1)NS(=O)(=O)c1ccccc1F (centres undefined),inactive,
COC(=O)CSc1ncnc2c1cnn2-c1ccc(C)cc1C,inactive,
O=C(C1=C[C@H](c2coc3ccccc3c2=O)C[C@H](OCc2ccc(CO)cc2)O1)N1CCOCC1,inactive,
CC(C)(C)C(=O)COC(=O)c1cc(S(=O)(=O)N2CCCCC2)ccc1N1CCOCC1,inactive,
CC(C)c1nccn1S(=O)(=O)c1cc([N+](=O)[O-])ccc1Cl,11.7 µM (active),
Cc1cccc(NC(=O)C(C)N2C(=O)C3C4CC(C(Br)C4Br)C3C2=O)c1 (centres undefined),inactive,
